Experiment [1] is described as follows: ATG_GLI_CIS: Attagene CIS-FACTORIAL HepG2 Assay for human Zinc Finger Protein GLI1 (AID 2282945). The note with it: HepG2, Attagene cis-factorial reporter mRNA, GLI element; actives raise or lower the signal. A digest of the protocol:
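Bidirectional curve fits relative to DMSO, using reporter mRNA levels from RT-PCR plus capillary electrophoresis. Cells were HepG2 transiently carrying cis-regulated reporter constructs, harvested 24 h after dosing.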

Experiment [2] is described as follows: ATG_GRE_CIS: Attagene CIS-FACTORIAL HepG2 Assay for human Glucocorticoid Response Elements (GRE) (AID 2282947). The note with it: HepG2 GRE cis-reporter, Attagene multiplex mRNA; actives raise or lower the signal. In outline:
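Reporter transcripts read by RT-PCR with capillary electrophoresis fluorescence after a 24 h chemical exposure of HepG2 cells transiently transfected with multiple cis-element reporter units. Gain or loss fitted against DMSO.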

Experiment [3] can be described thus: ATG_ISRE_CIS: Attagene CIS-FACTORIAL HepG2 Assay for human Interferon Regulatory Factor 1 (IRF1) binding to an Interferon-Stimulated Response Element (ISRE) (AID 2282948). The note with it: HepG2 ISRE cis-reporter (Attagene), mRNA transcription readout; actives raise or lower the signal. A digest of the protocol: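 Endogenous transcription factor activity read as reporter transcript abundance via RT-PCR and capillary electrophoresis. HepG2 cells transiently transfected, 24 h chemical exposure. Gain or loss fitted against DMSO baseline.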

Experiment [4] in a line: ATG_M_32_CIS: Attagene CIS-FACTORIAL HepG2 Assay for M32 Transcription Factor (Internal Marker) (AID 2282949).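 Further: background control marker of the multiplexed CIS panel rather than a real target.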 The note with it: HepG2 Attagene cis-factorial M32 reporter, mRNA; actives raise or lower the signal. A digest of the protocol:
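HepG2 human liver cells transiently transfected with cis-promoter-driven multiple reporter transcription units, dosed 24 h. Reporter mRNA quantified by RT-PCR, FAM-labelled primer extension, HpaI digest and capillary electrophoresis; bidirectional fit versus DMSO baseline.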

Experiment [5] can be described thus: ATG_M_06_CIS: Attagene CIS-FACTORIAL HepG2 Assay for M06 Transcription Factor (Internal Marker) (AID 2282950). The note with it: HepG2 Attagene CIS-FACTORIAL M06 internal marker reporter; actives raise or lower the signal. In outline:
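Measured 24 h post-dosing in transiently transfected HepG2 cells, this internal-marker endpoint reports reporter mRNA via RT-PCR with fluorescent primer extension and capillary electrophoresis. DMSO served as negative control and baseline for bidirectional fitting.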

In experiment [6] the target is Hypoxia-inducible factor 1-alpha (Homo sapiens) (UniProt Q16665). The experiment can be described thus: ATG_HIF1a_CIS: Attagene CIS-FACTORIAL HepG2 Assay for human Hypoxia Inducible Factor 1 (HIF1A) (AID 2282951). The note with it: HepG2 Attagene cis-factorial HIF1a reporter transcription; actives raise or lower the signal. A digest of the protocol: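 Dosed 24 h, transfected HepG2 cells yielded total RNA whose reporter transcripts were RT-PCR-amplified and sized by capillary electrophoresis using fluorescent labelling; DMSO defined baseline, with gain and loss of signal both fitted.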

The target in experiment [7] is Hepatocyte nuclear factor 6 (Homo sapiens) (UniProt Q9UBC0). The experiment can be described thus: ATG_HNF6_CIS: Attagene CIS-FACTORIAL HepG2 Assay for human Hepatocyte Nuclear Factor 6 (HNF6) (AID 2282952). The note with it: HepG2 Attagene cis-factorial HNF6 reporter transcription; actives raise or lower the signal. In outline: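 Endogenous transcription factor activity in human HepG2 liver cells was captured through cis-regulated reporter constructs. After 24 h treatment, reporter mRNA was measured by RT-PCR with capillary electrophoresis, and activity was fitted in both directions relative to DMSO.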

Experiment [8] concerns the target Heat shock factor protein 1 (Homo sapiens) (UniProt Q00613). Kind of experiment: ATG_HSE_CIS: Attagene CIS-FACTORIAL HepG2 Assay for human Heat Shock Transcription Factor 1 (HSE) (AID 2282953). The note with it: HepG2 HSE cis-reporter, Attagene RNA transcription; actives raise or lower the signal. A digest of the protocol:
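Reporter mRNA induction in HepG2 is measured 24 h after dosing, using transiently transfected multiplexed cis-regulated reporter units. Signal comes from capillary electrophoresis of labelled RT-PCR products, with DMSO as negative control.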

Experiment [9] can be described thus: ATG_MRE_CIS: Attagene CIS-FACTORIAL HepG2 Assay for human Metal Responsive Element (MRE) (AID 2282954). The note with it: HepG2 MRE cis-reporter transcription, Attagene multiplex; actives raise or lower the signal. In outline: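 Endogenous MRE-dependent transcription read as reporter mRNA in transiently transfected human HepG2 cells at 24 h. RNA reverse-transcribed, PCR-amplified, labelled and resolved by capillary electrophoresis; gain or loss relative to DMSO.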

Experiment [10] addresses Paired box protein Pax-6 (Homo sapiens) (UniProt P26367). The experiment can be described thus: ATG_Pax6_CIS: Attagene CIS-FACTORIAL HepG2 Assay for human Paired Box 6 (PAX6) (AID 2282956). The note with it: HepG2 CIS-FACTORIAL PAX6 reporter transcription, RNA readout; actives raise or lower the signal. In outline:
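Read-out is reporter transcript level, measured by RT-PCR with fluorescent primer extension and capillary electrophoresis after 24 h dosing of transfected HepG2 cells. Activity in either direction fitted relative to DMSO control.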

A short description of experiment [11]: ATG_PXRE_CIS: Attagene CIS-FACTORIAL HepG2 Assay for human Pregnane X Receptor Element (PXRE) (AID 2282957). The note with it: HepG2 Attagene CIS-FACTORIAL PXRE reporter, mRNA; actives raise or lower the signal. A digest of the protocol:
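Endogenous transcription factor activity in HepG2 was gauged through induction of reporter mRNA driven by a cis-regulating promoter element, sampled 24 h post-treatment. Activity was fitted in both directions against DMSO negative control.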

Experiment [12] in a line: ATG_RORE_CIS: Attagene CIS-FACTORIAL HepG2 Assay for human RAR-related Orphan Receptor Element (RORE) (AID 2282959). The note with it: HepG2 Attagene cis-factorial RORE reporter, mRNA; actives raise or lower the signal. A digest of the protocol:
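Transiently transfected HepG2 reporter cells were treated 24 h. Reporter transcripts were detected by RT-PCR and capillary electrophoresis, with bidirectional fitting against DMSO.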

Experiment [13] is described as follows: ATG_Sox_CIS: Attagene CIS-FACTORIAL HepG2 Assay for human SRY-box transcription factor (SOX) (AID 2282960). The note with it: HepG2 Attagene cis-factorial SOX reporter, mRNA; actives raise or lower the signal. A digest of the protocol: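 Gain- or loss-of-signal endpoint, fitted bidirectionally with DMSO as negative control. Based on reporter mRNA from transfected HepG2 cells harvested 24 h post-treatment and quantified via RT-PCR and capillary electrophoresis.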

Experiment [14] has as its target Transcription factor Sp1 (Homo sapiens) (UniProt P08047). Kind of experiment: ATG_Sp1_CIS: Attagene CIS-FACTORIAL HepG2 Assay for human Specificity Protein 1 (Sp1) (AID 2282961). The note with it: HepG2 Sp1 cis-reporter transcription, actives raise or lower the signal. A digest of the protocol:
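Endpoint reflects endogenous Sp1 transcriptional activity, not an exogenous fusion protein: HepG2 cells with transfected cis-regulated reporters, 24 h dosing, RT-PCR/capillary electrophoresis mRNA read-out, DMSO-normalised bidirectional fit.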

Experiment [15] in a line: ATG_SREBP_CIS: Attagene CIS-FACTORIAL HepG2 Assay for human Sterol Regulatory Element Binding (SREBP) (AID 2282962). The note with it: HepG2 Attagene cis-factorial SREBP reporter, mRNA; actives raise or lower the signal. A digest of the protocol: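 Endogenous SREBP activity read as cis-element-driven reporter transcript in transiently transfected HepG2, 24 h post-dosing; quantified via RT-PCR plus capillary electrophoresis of fluorescent fragments. Gain or loss of signal fitted relative to DMSO baseline.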

The target in experiment [16] is Signal transducer and activator of transcription 3 (Homo sapiens) (UniProt P40763). The experiment can be described thus: ATG_STAT3_CIS: Attagene CIS-FACTORIAL HepG2 Assay for human Signal Transducer and Activator of Transcription 3 (STAT3) (AID 2282963). The note with it: HepG2, Attagene cis-factorial STAT3 reporter transcription; actives raise or lower the signal. In outline:
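Readout is reporter transcript quantified by RT-PCR and capillary electrophoresis, with 6-FAM primer extension and HpaI digestion. Total RNA is taken 24 h after dosing transiently transfected HepG2 carrying cis-regulated reporter units. Bidirectional fit against DMSO.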

Experiment [17] is described as follows: ATG_TA_CIS: Attagene CIS-FACTORIAL HepG2 Assay for human TA Basal Promoter (AID 2282964). The note with it: HepG2 Attagene CIS-factorial TA basal promoter reporter; actives raise or lower the signal. In outline:
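Cis-factorial format in HepG2: reporters report endogenous factors, not chimeric Gal4 fusions. After 24 h treatment, reporter transcripts were measured by RT-PCR-capillary electrophoresis fluorescence, analysed bidirectionally versus DMSO.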

The target in experiment [18] is Bile acid receptor (Homo sapiens) (UniProt Q96RI1). The experiment can be described thus: ATG_IR1_CIS: Attagene CIS-FACTORIAL HepG2 Assay for human Nuclear Receptor Subfamily 1 Group H Member 4 (NR1H4), IR1 submotif (AID 2282946). The note with it: IR1 reporter transcription, actives raise or lower the signal. In outline: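 HepG2 cells transiently transfected with multiplexed cis-element reporter units read endogenous transcription factor activity. After 24 h compound exposure, reporter mRNA was quantified by RT-PCR, fluorescent labelling, HpaI digestion and capillary electrophoresis; bidirectional fitting versus DMSO baseline.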

A short description of experiment [19]: ATG_PBREM_CIS: Attagene CIS-FACTORIAL HepG2 Assay for human Phenobarbital-responsive Enhancer Module (PBREM) (AID 2282955). The note with it: HepG2 PBREM cis-reporter, Attagene multiplexed transcription; actives raise or lower the signal. In outline:
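Transfected liver-derived HepG2 cells exposed 24 h; PBREM reporter transcript quantified via RT-PCR and capillary electrophoresis, with activity in either direction referenced to DMSO.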

A short description of experiment [20]: ATG_PPRE_CIS: Attagene CIS-FACTORIAL HepG2 Assay for human Peroxisome Proliferator-activated Response Element (PPRE) (AID 2282958). The note with it: HepG2 PPRE cis-element reporter, Attagene transcription factor profiling; actives raise or lower the signal. In outline: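 Measured endpoint: PPRE-controlled reporter mRNA, detected by RT-PCR and capillary electrophoresis fluorescence, from transiently transfected HepG2 cells 24 h after dosing. Curves fitted in both directions using DMSO baseline.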

These results are taken from PubChem BioAssay (EPA / NIEHS).

“And” between values parts separate entries of the source, which are not always exact repeats. Equal entries are not always repeated. The source holds several records for some structures; these can differ, active in one and inactive in another. The source made the active and inactive calls. How the source made its calls: active means hit-call score of the fitted dose curve at least 0.9, where 1 is the maximum; inactive means score below 0.9.

Chain of Signal transducer and activator of transcription 3 (Homo sapiens) (P40763 whole entry, looked up): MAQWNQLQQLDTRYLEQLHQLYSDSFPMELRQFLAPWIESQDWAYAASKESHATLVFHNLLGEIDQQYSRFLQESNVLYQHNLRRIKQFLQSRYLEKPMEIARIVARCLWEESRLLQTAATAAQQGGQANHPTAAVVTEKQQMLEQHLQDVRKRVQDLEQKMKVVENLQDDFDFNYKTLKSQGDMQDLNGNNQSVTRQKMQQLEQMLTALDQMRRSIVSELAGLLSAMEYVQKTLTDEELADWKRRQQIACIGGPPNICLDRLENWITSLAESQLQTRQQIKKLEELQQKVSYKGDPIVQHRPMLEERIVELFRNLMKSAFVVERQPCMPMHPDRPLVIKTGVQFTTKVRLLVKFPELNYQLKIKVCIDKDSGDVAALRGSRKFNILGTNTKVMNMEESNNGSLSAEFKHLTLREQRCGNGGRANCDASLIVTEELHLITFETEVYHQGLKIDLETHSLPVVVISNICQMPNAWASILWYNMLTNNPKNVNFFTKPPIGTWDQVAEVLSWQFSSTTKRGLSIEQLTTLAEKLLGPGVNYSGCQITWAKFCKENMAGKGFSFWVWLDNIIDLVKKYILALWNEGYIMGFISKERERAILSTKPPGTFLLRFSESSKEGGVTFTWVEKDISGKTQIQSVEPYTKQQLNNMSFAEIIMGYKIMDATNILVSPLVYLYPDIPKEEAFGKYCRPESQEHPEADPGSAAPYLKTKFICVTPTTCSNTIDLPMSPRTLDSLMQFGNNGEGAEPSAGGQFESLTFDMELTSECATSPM
Chain of Hepatocyte nuclear factor 6 (Homo sapiens) (Q9UBC0 whole entry, looked up): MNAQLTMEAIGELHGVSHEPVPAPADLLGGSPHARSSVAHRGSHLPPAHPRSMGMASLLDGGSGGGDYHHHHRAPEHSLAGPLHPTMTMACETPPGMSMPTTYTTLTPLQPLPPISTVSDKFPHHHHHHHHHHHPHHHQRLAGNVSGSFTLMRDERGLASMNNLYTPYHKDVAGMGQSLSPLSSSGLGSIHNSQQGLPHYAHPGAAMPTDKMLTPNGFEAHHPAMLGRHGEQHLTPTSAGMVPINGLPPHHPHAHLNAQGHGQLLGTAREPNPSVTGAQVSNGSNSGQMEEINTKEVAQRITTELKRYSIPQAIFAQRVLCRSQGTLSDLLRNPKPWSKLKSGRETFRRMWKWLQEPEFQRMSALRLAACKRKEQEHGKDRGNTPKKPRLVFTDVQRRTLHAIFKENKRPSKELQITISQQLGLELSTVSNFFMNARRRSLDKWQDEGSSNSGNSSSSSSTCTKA
Chain of Heat shock factor protein 1 (Homo sapiens) (Q00613 whole entry, looked up): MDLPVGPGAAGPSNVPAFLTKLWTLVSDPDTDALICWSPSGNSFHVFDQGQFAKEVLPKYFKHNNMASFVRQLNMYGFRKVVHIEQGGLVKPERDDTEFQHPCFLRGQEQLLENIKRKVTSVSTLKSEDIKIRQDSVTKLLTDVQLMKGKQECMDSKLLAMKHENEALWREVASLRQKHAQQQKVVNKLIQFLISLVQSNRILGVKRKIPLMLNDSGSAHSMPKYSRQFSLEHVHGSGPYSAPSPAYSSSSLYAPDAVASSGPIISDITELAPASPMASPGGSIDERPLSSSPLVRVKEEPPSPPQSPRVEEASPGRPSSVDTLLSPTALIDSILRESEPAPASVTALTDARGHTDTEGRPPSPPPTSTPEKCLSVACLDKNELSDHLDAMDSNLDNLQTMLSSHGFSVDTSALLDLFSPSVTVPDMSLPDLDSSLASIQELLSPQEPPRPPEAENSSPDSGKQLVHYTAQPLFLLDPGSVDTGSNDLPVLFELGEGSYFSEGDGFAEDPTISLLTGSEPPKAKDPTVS
Chain of Transcription factor Sp1 (Homo sapiens) (P08047 whole entry, looked up, the tested form may be a part): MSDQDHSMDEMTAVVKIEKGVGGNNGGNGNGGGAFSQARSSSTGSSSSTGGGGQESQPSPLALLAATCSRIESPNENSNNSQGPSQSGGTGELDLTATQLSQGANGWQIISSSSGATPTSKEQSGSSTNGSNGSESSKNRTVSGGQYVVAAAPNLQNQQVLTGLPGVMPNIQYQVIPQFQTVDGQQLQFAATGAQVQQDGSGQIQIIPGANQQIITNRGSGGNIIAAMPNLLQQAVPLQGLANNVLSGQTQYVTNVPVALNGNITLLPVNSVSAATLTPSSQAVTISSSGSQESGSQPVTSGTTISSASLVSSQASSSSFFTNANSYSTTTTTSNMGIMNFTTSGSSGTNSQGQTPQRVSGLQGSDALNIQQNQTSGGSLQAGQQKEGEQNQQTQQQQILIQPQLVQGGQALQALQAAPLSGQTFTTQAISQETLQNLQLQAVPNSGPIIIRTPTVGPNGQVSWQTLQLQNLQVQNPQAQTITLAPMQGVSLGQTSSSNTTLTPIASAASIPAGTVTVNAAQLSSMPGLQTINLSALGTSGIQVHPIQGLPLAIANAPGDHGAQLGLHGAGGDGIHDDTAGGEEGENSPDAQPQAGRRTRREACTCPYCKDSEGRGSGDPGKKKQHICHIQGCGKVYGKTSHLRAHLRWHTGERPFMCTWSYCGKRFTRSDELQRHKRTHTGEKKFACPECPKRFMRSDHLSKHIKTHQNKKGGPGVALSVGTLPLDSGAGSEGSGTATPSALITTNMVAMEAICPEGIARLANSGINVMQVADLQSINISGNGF
Chain of Paired box protein Pax-6 (Homo sapiens) (P26367 whole entry, looked up): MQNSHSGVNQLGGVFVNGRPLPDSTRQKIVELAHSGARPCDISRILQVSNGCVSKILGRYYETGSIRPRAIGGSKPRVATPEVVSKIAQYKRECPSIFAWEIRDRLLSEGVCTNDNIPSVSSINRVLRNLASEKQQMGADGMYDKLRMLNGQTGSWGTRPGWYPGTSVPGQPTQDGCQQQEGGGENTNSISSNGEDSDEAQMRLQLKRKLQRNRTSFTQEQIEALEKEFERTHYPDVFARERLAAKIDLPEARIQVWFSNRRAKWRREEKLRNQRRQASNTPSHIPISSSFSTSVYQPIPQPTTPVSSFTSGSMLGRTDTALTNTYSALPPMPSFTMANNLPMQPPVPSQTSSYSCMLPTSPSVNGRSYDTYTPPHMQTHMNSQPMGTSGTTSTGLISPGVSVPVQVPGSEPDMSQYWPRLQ
Chain of Hypoxia-inducible factor 1-alpha (Homo sapiens) (Q16665 whole entry, looked up): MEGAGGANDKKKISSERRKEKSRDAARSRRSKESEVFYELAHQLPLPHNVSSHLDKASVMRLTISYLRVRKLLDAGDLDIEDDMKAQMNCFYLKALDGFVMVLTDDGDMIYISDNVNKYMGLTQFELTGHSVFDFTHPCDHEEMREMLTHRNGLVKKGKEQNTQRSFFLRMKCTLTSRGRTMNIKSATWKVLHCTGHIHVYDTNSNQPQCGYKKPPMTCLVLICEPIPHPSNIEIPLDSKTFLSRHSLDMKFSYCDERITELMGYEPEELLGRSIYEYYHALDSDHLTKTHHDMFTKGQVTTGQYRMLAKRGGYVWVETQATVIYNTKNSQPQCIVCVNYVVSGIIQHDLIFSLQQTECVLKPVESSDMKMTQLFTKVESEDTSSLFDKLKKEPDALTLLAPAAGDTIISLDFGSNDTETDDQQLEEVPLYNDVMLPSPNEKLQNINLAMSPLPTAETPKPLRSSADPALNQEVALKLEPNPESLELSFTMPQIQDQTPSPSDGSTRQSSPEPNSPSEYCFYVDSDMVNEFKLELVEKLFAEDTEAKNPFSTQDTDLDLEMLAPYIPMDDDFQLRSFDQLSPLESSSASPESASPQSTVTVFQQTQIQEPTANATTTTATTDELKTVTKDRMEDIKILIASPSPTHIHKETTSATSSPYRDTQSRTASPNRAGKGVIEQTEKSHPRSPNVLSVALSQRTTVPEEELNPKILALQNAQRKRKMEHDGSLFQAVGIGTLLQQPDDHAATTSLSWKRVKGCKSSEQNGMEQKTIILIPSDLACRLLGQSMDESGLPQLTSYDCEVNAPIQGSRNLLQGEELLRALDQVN
Chain of Bile acid receptor (Homo sapiens) (Q96RI1 whole entry, looked up): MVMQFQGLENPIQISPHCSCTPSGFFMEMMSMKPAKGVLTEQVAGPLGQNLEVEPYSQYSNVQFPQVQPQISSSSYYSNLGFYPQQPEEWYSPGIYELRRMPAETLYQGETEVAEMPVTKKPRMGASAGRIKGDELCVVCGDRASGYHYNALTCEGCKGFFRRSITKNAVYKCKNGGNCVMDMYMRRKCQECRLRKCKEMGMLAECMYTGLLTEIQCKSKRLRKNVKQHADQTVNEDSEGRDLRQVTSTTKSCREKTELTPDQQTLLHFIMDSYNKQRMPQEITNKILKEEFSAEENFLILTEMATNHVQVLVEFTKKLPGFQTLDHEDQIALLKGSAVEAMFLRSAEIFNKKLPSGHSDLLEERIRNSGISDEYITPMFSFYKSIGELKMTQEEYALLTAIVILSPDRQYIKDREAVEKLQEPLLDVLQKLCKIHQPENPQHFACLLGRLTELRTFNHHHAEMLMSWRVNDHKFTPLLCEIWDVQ

On to `S=C(S)NCCNC(=S)S.[Mn+2].[S-]C([S-])=NCCN=C([S-])[S-].[Zn+2]`, for which the molecule was called inactive in [1], in experiment [2], in experiment [3], in [4], in experiment [5] and in experiment [6]. Also, the outcome in experiment [7], in [8], in [9], in experiment [10], in experiment [11] and in experiment [12] was inactive. In addition, the molecule was classed as inactive in experiment [13], in experiment [14], in experiment [15], in [16] and in [17]. The AC50 (in general, the midpoint of the concentration-response curve, whichever way the signal moves) was 9.92 µM (active) and 10.9 µM (active) and 50 µM (active) in [3]; 18.3 µM (active) and 976 nM (active) in [6]; 9.92 µM (active) and 15 µM (active) and 12 µM (active) in [10]; 13.2 µM (active) and 13 µM (active) and 12.9 µM (active) in experiment [11]; 19.6 µM (active) in experiment [12]; 16.5 µM (active) and 23 µM (active) and 22.3 µM (active) in [13].
`c1ccc2[nH]c(-c3cscn3)nc2c1`: the molecule was classed as inactive in experiment [1], in experiment [18], in experiment [2], in experiment [3], in experiment [4] and in experiment [5]. In addition, the molecule was called inactive in experiment [6], in experiment [7], in experiment [8], in [9], in [19] and in experiment [10]. The result in [11], in [20], in experiment [12], in experiment [13], in experiment [14] and in experiment [15] was inactive. The molecule was called inactive in experiment [16] and in [17]. Besides, the AC50 in [11] was 10 µM (active).
`Cc1nn(C)c(Oc2ccccc2)c1C=NOCc1ccc(C(=O)OC(C)(C)C)cc1`: the molecule was called inactive in [1], in experiment [18], in experiment [2], in [3], in experiment [4] and in experiment [5]. Further, the call in [6], in [7], in experiment [12], in experiment [13], in [15] and in experiment [16] was inactive. Also, the call in experiment [17] was inactive. In addition, the AC50 in experiment [8] was 9.45 µM (active); in experiment [9], 1.88 µM (active); in experiment [10] it was 1.88 µM (active); in experiment [11], 1.15 µM (active); in [20] it was 0.0423 µM (active); in experiment [14] it was 0.0212 µM (active).
